Platelet DG rel = platelet dense granule release activity | human platelet-rich plasma, SFLLRN dense granule ATP release, luminescence | inhibition, %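 (compounds screened at 7.5 µM in platelet-rich plasma)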 | 0.22% of 300,000 active | AID 1663;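 active = mean replicate score, as percent of positive control, at or above 50; inconclusive = mean below 50 but at least one replicate at or above 50; inactive = mean and every replicate below 50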
dFosB act = activators of mouse delta FosB homodimer; AID 493131; 0.99% of 340,000 active; P13346; activation, % at 25 µM; purified delta FosB, TAMRA-CDK5 oligo fluorescence polarization; percent of positive-control signal above neutral wells;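 active = mean activation above about 17%, with every replicate also reaching it, limit read from the data, passing the limit was not always enough; inconclusive = only one of the two conditions met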
Target sequence (P13346 whole entry, looked up): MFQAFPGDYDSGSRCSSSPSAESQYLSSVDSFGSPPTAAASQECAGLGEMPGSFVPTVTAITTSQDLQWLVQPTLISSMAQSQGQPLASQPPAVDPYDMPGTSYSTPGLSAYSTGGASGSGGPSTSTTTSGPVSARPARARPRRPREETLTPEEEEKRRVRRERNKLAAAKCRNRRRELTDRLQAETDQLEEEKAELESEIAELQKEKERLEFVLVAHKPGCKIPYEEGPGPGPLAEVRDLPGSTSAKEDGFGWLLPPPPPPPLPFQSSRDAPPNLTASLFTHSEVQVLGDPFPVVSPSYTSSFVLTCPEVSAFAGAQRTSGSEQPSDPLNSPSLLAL
MPTP inh = inhibitors of mitochondrial permeability transition pore; inhibition, % at 10 µM; 1.4% of 360,000 active; isolated mouse mitochondria, Ca2+ swelling absorbance, 30 min;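 active = inhibition of 50% or more, scaled per plate between neutral and stimulator controls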;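 note: 0% = DMSO wells given calcium and 100% = 1 mM EGTA wells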
HSP90 inh = HSP90 refolding inhibition in rabbit reticulocyte lysate. inhibition, % at 5.6 µM. luciferase refolding luminescence, 3 h. AID 1789. 0.91% of 290,000 active;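 active = inhibition above the screen-wide mean plus 3 SD, computed separately per campaign, cut at about 16% in these data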;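 note: 0% = DMSO wells and 100% = 60 µM geldanamycin wells; inhibitors lower the luminescence because luciferase stays unfolded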
HSF1 activator = increases HSF-1 driven luciferase reporter signal | NIH3T3-HGL HSF-1 luciferase reporter, MG132, 8 h; 100% = twice DMSO control signal | activation, % at 9 µM | 1.7% of 300,000 active | AID 504408;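 active = mean replicate activation of at least 50% with a set share of replicates each reaching 50%; inconclusive = only one of those two conditions met; inactive = mean below 50% and too few replicates reaching it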;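 note: 0% = median of the neutral control wells and 100% = twice that signal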
HSF1 inh = HSF1 inhibition; NIH3T3-HGL HSE-luciferase, MG132-induced, luminescence 8 h; hits give low values; activity change, negative = inhibition, % at 7.5 µM (by protocol); 0.77% of 300,000 active;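 active = more than half of replicate wells show activity change below -50%, luminescence cut by over half; inconclusive = some wells, but at most half, below -50%; inactive = no replicate well below -50%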;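 note: luciferase reports HSF-1 transcriptional activity via heat shock element; 0% = median of DMSO wells and -100% = zero luminescence signal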
Starred values were filed as active, the others as inactive; ? = inconclusive; . = no result shown. Most compounds without a hit are left out; they make up all but 4.9% or so of the library.

SMILES	Platelet DG rel	dFosB act	MPTP inh	HSP90 inh	HSF1 activator	HSF1 inh
O=c1[nH][nH]c(=O)c(Cl)c1Cl	.	2.0	-2.2	.	.	.
O=C(CN1C(=O)c2ccccc2C1=O)NCCc1c[nH]c2ccc(Cl)cc12	-5.1	-6.8	0.6	4.9	11.1	7.4
Cc1cc(C(=O)NCCC2=CCCCC2)c(C)o1	8.5	-2.1	18.2	8.5	60.1*	32.7
Cc1ccc(C(=O)O/N=C(\N)Cc2cccc3ccccc23)cc1	20.5	-5.5	-0.7	9.9	63.5*	16.8
C#CCCOC(=O)N1C2=NC(C(=O)OC)=C(C(=O)OC)[C@@H]3N(C)c4ccccc4[C@]23C[C@H]1CO	-0.9	-1.1	0.1	.	7.2	0.4
CC1=NN(C(=O)c2ccc(C)cc2)C(O)(C(F)(F)OC(F)(F)F)C1 (stereo not given)	7.3	-0.4	19.6	-2.7	-1.5	3.2
CCn1c(Cn2nnc(-c3ccccc3)n2)nnc1SCC(=O)Nc1cccc(C(C)=O)c1	-5.2	-4.9	1.2	3.9	4.1	-1.0
CCCc1ccc(-c2cc(NC(=O)CSc3nnc(N)s3)n(-c3ccccc3)n2)cc1	5.9	-5.1	3.3	-1.6	61.4*	38.5
CCOC(=O)c1nc2sc3c(c2c(=O)[nH]1)CCC(C)C3 (stereo not given)	13.0	-7.3	1.4	4.2	7.2	-0.9
C(=N\Nc1nc2ccccc2s1)/c1ccccn1	23.5	.	.	85.6*	-88.3	-86.7*
Cc1cc(Br)c2[nH]cc(CCNC(=O)c3ccco3)c2c1	-1.4	-3.8	-1.5	-6.2	-77.0	-69.5*
Cc1cc(C)n2nc(-c3ccc(Br)cc3)cc2n1	3.5	-18.0	0.5	-7.9	51.6*	27.2
CCS(=O)(=O)Nc1ccc(-c2nc3cccnc3s2)cc1	17.0	-36.8	1.9	35.5*	-54.3	-41.0
CCC(C)Nc1nc(Cl)nc(N(C#N)CN2C(=O)c3ccccc3S2(=O)=O)n1 (stereo not given)	-0.9	-2.2	0.8	-3.2	75.6*	54.2
O=C(NC1CCCCC1)C(c1cccc2ccccc12)n1c(=O)c(-c2ccco2)nc2ccccc21 (stereo not given)	.	.	-1.2	.	.	.
CC1=CC(=C2C(=O)c3ccccc3C2=O)C=C(C)N1Cc1ccco1	-7.8	-23.0	-2.6	1.6	38.2	18.8
COc1ccccc1N1CCN(/N=C\c2ccccc2)CC1	2.8	-7.3	0.4	2.3	23.7	-3.2
CCOC(=O)c1c(C)oc2c1c1c(c3ccccc32)OCN(Cc2cccnc2)C1	.	-1.0	1.8	-2.5	.	.
Cc1noc(/C=C/c2ccco2)c1S(=O)(=O)N1CCC(C(=O)NCc2ccco2)CC1	-4.3	5.4	3.8	5.6	-78.4	-72.3*
Cc1cccc(/N=C/c2c(O)[nH]c3ccccc23)n1	15.7	-9.1	1.1	-1.0	41.8	20.2
O=c1[nH]c(-c2ccc3c(c2)OCO3)nc2c1sc(=S)n2-c1ccccc1	4.0	-6.1	-0.2	0.5	-3.5	-2.0
O=C(Nc1ccc2c(c1)CCC2)c1cc2ccccc2o1	4.3	-10.7	-1.4	3.6	62.8*	26.4
COC(=O)CCN1CCc2cc(N=Nc3ccc([N+](=O)[O-])cc3)ccc21	9.8	-13.2	18.0	0.3	-58.3	-63.2*
O=C(C1CC(c2ccc(F)cc2)=NO1)N1CCCCC1 (stereo not given)	-4.6	-5.6	-0.1	4.6	15.5	18.3
Cc1ccc(S(=O)(=O)N2CC3(O)CN(C(=O)OC(C)C)N(C(=O)OC(C)C)CC3(OC(=O)NC3CCCC3)C2)cc1 (stereo not given)	.	.	-1.2	.	.	.
SMILES	Platelet DG rel	dFosB act	MPTP inh	HSP90 inh	HSF1 activator	HSF1 inh
COc1ccc(N2CCN(c3nc4ccccn4c(=O)c3/C=C(\C#N)S(=O)(=O)c3ccccc3)CC2)cc1	-3.5	-6.5	-0.3	1.1	10.4	0.5
O=C(Oc1ccc(Cl)cc1)c1ccc(COC(=O)c2cnccn2)cc1	62.7*	-15.4	1.2	5.8	2.0	8.1
CN(C)c1ccc2c3c(ccc(N(C)C)c13)C(=O)OC2	-8.6	.	3.2	-6.0	5.6	-9.3
Cc1ccc(/C=C/c2nnc(-c3ccccc3)o2)cc1	-3.7	-5.7	2.2	-0.7	54.6*	19.4
Cc1ccccc1C(=O)NCCSc1ccccc1	2.1	7.7	-2.3	2.7	53.9*	28.9
CC1CN(C(=S)NC(=O)C2CCCCC2)CC(C)O1 (stereo not given)	-0.4	0.3	-1.9	2.4	52.0*	12.5
CCn1c(Cn2nnc(-c3ccccc3)n2)nnc1SCC(=O)Nc1ccc(C(C)=O)cc1	7.2	-6.0	1.3	1.9	12.6	20.6
Cc1ccccc1C(=O)OCn1nnc2ccccc2c1=O	92.5*	-6.2	-0.5	-0.9	-2.2	-11.2
C=CCn1c(=O)c2c3c(sc2n2c(Nc4ccc(OC)cc4)nnc12)CCCC3	.	5.0	-0.6	-2.5	.	.

Source: PubChem BioAssay
